# ssDAF12 agonist: S. stercoralis DAF-12 nuclear receptor activators, primary screen, cell-based, luminescence, HEK293, GRIP1 co-expression, lit1-tk-luc | 370,000 compounds, 1% hits | HEK293 ssDAF-12/GRIP1 lit1-tk-luc reporter; % of 3 µM dafachronic acid response | Nuclear hormone receptor DAF-12 (Strongyloides stercoralis) | activation, % at 6.8 µM;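 active = activation above the mean over all tested compounds plus 3 SD, cut at about 0.9% in these data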;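 note: 0% = DMSO-only wells and 100% = 3 µM delta7-dafachronic acid wells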
# hgDAF-12 ag: H. glycines DAF-12 receptor agonists, primary screen, cell-based, luminescence, HEK293, GAL4 fusion, UAS-luciferase | Nuclear hormone receptor DAF-12 (Heterodera glycines), GAL4 fusion | 370,000 compounds, 1.8% hits | HEK293 GAL4-hgDAF12 UAS-luciferase reporter, agonist luminescence; normalized to butyrate control | activation, % at 6.8 µM;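 active = activation above a cutoff set at the mean of all screened compounds plus 3 SD, cut at about 10% in these data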;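 note: 0% = DMSO wells and 100% = sodium butyrate wells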
# SMARCA2 act: SMARCA2 (BRM) function activators, primary screen, cell-based, luminescence, high throughput; MG213 cells, MMTV-luciferase reporter, dexamethasone, overnight; AID 652017, 2013; activation, % at 9.1 µM; 370,000 compounds, 1% hits; in the data active = activation above about 7.8%;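 note: 0% = vehicle wells and 100% = reference activator wells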
# hcDAF12 agonist: H. contortus DAF-12 nuclear receptor activators, primary screen, cell-based, luminescence, HEK293, lit1-tk-luc reporter | HEK293 hcDAF-12 lit1-tk-luc reporter; 0% DMSO, 100% Δ7-dafachronic acid | activation, % at 6.8 µM | 370,000 compounds, 1.4% hits | AID 652067, 2013;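 active = activation above the mean of all tested compounds plus 3 SD, cut at about 5.5% in these data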;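 note: 100% = response to 3 µM Δ7-dafachronic acid high control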
# DAX1 inh-1: DAX1 (NR0B1) inhibitors, primary screen, cell-based, HEK293, Gal4-DAX1, luciferase luminescence | HEK293 Gal4-DAX1 luciferase reporter | inhibition, % at 6.75 µM | 340,000 compounds, 0.99% hits;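 active = inhibition above the mean over all tested compounds plus 3 SD, cut at about 4.2% in these data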;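 note: 0% = DAX1-transfected cells with DMSO and 100% = empty-vector control cells with DMSO; inhibition shows as a rise in luminescence from relieved DAX1 repression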
# Target sequence (P51843 207-470 limits assumed): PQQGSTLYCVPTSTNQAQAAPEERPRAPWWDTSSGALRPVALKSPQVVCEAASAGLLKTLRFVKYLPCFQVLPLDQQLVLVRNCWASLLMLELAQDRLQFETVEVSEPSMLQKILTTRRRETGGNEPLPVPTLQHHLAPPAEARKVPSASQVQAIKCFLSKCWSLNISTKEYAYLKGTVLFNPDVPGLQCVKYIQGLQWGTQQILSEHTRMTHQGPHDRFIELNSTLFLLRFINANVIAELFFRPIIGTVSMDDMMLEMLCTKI
# DAX1 inh-2: DAX1 (NR0B1) inhibitors on StAR promoter, primary screen, cell-based, luminescence, SF-1 (NR5A1), full-length DAX-1; HEK293T StAR-luciferase reporter, SF-1/DAX-1 repression relief; inhibition, % at 6.8 µM; 370,000 compounds, 1.1% hits;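 active = inhibition above the mean over all tested compounds plus 3 SD, cut at about 3.6% in these data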;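 note: 0% = DAX-1 cells with DMSO and 100% = cells lacking DAX-1 with DMSO; higher inhibition means more luminescence from relief of DAX-1 repression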
# SMARCA2 act conf: SMARCA2 (BRM) function activators, confirmation, cell-based, luminescence, triplicate | MG213 cells, MMTV-luciferase with dexamethasone, overnight; MG213 cells expressing E1A, Rb sequestered; DMSO wells 0%, reference activator 100% | 3,500 compounds, 30% hits | activation, % at 9.1 µM | shares compounds with SMARCA2 act;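 active = activation above its plate's cutoff, the mean activation of tested wells plus 3 SD, cut at about 7.9% in these data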
# VP16 Luc act: GAL4-VP16 luciferase reporter activation, counter-screen for SMARCA2 (BRM) activator project, cell-based, pG5luc, luminescence, high throughput; shares compounds with SMARCA2 act; HEK293 GAL4-VP16 pG5luc reporter; scaled: DMSO wells 0%, SAHA wells 100%; activation, % at 9.1 µM; 3,500 compounds, 41% hits;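 active = activation above the solvent-only control well mean plus 3 SD, averaged across control plates, cut at about 5.2% in these data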
# * marks the source's active call; other numbers are inactive results; / = no result given. Compounds with a hit are over-represented: about 4.8% of the library has one in this group of screens.
SMILES,ssDAF12 agonist,hgDAF-12 ag,SMARCA2 act,hcDAF12 agonist,DAX1 inh-1,DAX1 inh-2,SMARCA2 act conf,VP16 Luc act
C/C(=N\NC(=O)c1csc(C)c1C)c1ccco1,0,7,3,2,1,1,/,/
CCOc1cc2c(C)cc(=O)oc2cc1Cl,-1,3,9.9*,1,1,-1,-1,-2
COCCNS(=O)(=O)c1ccc(F)c(OC)c1,-1,0,14*,0,0,0,-1,1
Nc1ccc2nc(COc3ccccc3)[nH]c2c1,0,10,12*,6.5*,-1,1,1,1
O=C(O)c1ccccc1C(=O)NNc1cccc(Cl)n1,-1,6,8.6*,3,3,1,-1,4
CC(/C=C1\SC(=S)N(NC(=O)c2ccc(O)cc2)C1=O)=C\c1ccccc1,0,4,9.0*,-2,0,0,1,1
CC(C)(C)c1ccc(S(=O)(=O)N2CCCC2C(=O)NC2=NCCS2)cc1 (configuration not stated),0,0,-1,-1,-1,0,/,/
O=C(CCc1ccccc1)N[C@H]1[C@H](OCc2ccccc2)CCC[C@@]12C(=O)N(Cc1ccccc1)c1ccc(-c3ccsc3)cc12,-2,4,-4,-2,/,-1,/,/
CC1=CC2(C(Cc3ccccc3)N(CC3CC3)C(=NC(=O)c3ccccc3)N2C(=O)OCc2ccccc2)n2c(=O)n(-c3ccccc3)c(=O)n2C1 (configuration not stated),-2,1,-2,1,/,-1,/,/
CCCCC(=O)Nc1cc(C(=O)NCCc2ccccc2)ccc1Cl,0,9,8.2*,2,1,4.4*,7,8.8*
O=C(CS(=O)c1ccc(C(F)(F)F)cc1[N+](=O)[O-])Oc1ccc(Cl)cc1 (configuration not stated),-1,1,11*,0,-1,-1,14*,0
CCN(CC)c1ccc(NC(=O)c2cccc(C)c2OC)c(C)c1,-1,9,8.2*,0,1,2,14*,4
CNc1cccc(-c2ccc(N3CCN(C)CC3)nc2)n1,0,9,9.1*,2,/,2,12*,7.7*
C=CS(=O)(=O)c1sc(Cl)c(N2CCOCC2)c1[N+](=O)[O-],-2,-4,11*,-1,-1,-1,-8,4
COc1ccccc1N1CCN(C(=O)C2CCN(C(=O)c3ccccc3Cl)CC2)CC1,-1,-3,8.2*,-2,0,-2,-2,0
COC(=O)c1cccc(OCC(C)CN2CCC(C(O)(c3ccccc3)c3ccccc3)CC2)c1 (configuration not stated),-1,-3,-4,2,/,-1,/,/
Cn1cccc1C(=O)OCc1cc(-c2ccco2)on1,0,10,8.4*,2,3,4.3*,4,5.4*
O=C(O)CSc1nc2c(c(C(F)(F)F)n1)CCc1ccccc1-2,-1,-2,0,1,-1,0,/,/
O=C(Nc1cccc(F)c1)Nc1ccc2c(c1)CCC2,0,9,8.8*,5,1,3,9.8*,6.5*
CC(=O)Nc1ccc(NC(=O)c2ccccc2F)cc1,0,2,4,0,3,1,/,/
